Hits are enriched below; roughly 1.2% of the tested compounds scored in any of these assays.
GCN5L2 inh = qHTS Assay for Inhibitors of GCN5L2; Potency, µM (top dose mostly 58.9 µM), actives largely listed as inhibitors; GCN5L2 HAT assay, ThioGlo1 CoA-SH fluorescence; actives 0.21% (n = 390,000); Histone acetyltransferase KAT2A (Homo sapiens), Q92830; AID 504327, 2011
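GCN5L2 (20nM final) in 50mM HEPES, 0.1mM EDTA pH 7.5, 0.01% Tween-20 was preincubated 15 min at room temperature with compound, then given ThioGlo1 (50uM), H3(1-25) peptide (75uM) and acetyl-CoA (70uM); CoA-thiol fluorescence (Ex340/Em540) was read at 0 and 20 min.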
PGK inhibitor = qHTS Assay to Find Inhibitors of Phosphoglycerate Kinase. Phosphoglycerate kinase, glycosomal (Trypanosoma brucei brucei), P07378. PGK/GAPDH coupled, Kinase-Glo luminescence, 60 min. Potency, µM (titrated, usually from 57.5 µM), most hits filed as inhibitors. actives 0.043% (n = 380,000). AID 602233, 2012; also: nearly all actives have a fitted effect of over 60% in size
Target sequence (P07378 whole entry, looked up): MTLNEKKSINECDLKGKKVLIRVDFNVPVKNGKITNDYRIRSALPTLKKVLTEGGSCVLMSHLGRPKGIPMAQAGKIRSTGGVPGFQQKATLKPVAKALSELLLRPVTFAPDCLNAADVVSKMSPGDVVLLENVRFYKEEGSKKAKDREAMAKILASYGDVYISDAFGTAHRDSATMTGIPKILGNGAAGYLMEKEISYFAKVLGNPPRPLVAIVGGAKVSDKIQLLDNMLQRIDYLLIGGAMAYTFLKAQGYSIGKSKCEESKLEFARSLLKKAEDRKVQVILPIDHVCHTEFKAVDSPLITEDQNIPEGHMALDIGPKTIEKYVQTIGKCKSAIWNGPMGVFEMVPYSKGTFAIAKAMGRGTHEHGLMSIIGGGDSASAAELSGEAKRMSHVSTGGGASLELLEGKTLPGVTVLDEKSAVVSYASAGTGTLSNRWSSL
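Luminescent ATP detection (Kinase-Glo Plus) follows a 60-minute room-temperature incubation, with wells lacking PGK as controls. Buffer: 100 mM TEA (pH 7.6), 5 mM MgCl2, 0.01% Tween-20. Coupling enzyme GAPDH (100 nM final) supplies unstable 1,3-BPG in-well.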
PI4K2A block = qHTS for small molecular inhibitors of PI4K2A | Phosphatidylinositol 4-kinase type 2-alpha (Homo sapiens), Q9BTU6 | actives 0.13% (n = 420,000) | purified PI4K2A, ADP-Glo luminescence, 1 h; hits give low values | activity change, negative = inhibition, % at 76.9 µM; in the data active = activity change below about -50%; inconclusive = mostly about -30% to -49%
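In this quantitative HTS, ADP production by PI4K2A was quantified luminescently after 1 h at ambient temperature; 100 microM adenosine served as plate-quality control.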
Pin1 inhibitor = qHTS Assay to Find Inhibitors of Pin1. Peptidyl-prolyl cis-trans isomerase NIMA-interacting 1 (Homo sapiens), Q13526. Pin1 FP peptide displacement, HiFluor488, 10 min. Potency, µM (highest dose often 115 µM), usual class: inhibitors. actives 0.009% (n = 390,000). AID 504891, 2011; active = well fitted inhibition curve with a large enough effect in the polarisation, with a control signal flat, not every such curve was filed as active; inconclusive = small, poorly fitted or top-dose-only effect, or effect the other way, or a change in a side signal; inactive = no such curve, though single readings can be large or run the other way; the % refers to the polarisation
PI5P4K alpha inh = qHTS for Inhibitors of phosphatidylinositol 5-phosphate 4-kinase (PI5P4K). Phosphatidylinositol 5-phosphate 4-kinase type-2 alpha (Homo sapiens), P48426. PI5P4Kalpha enzyme, ADP-Glo luminescence, 60 min; hits give low values. max response, %. actives 1.2% (n = 330,000). AID 652105, 2013; active = max response of -50% or lower; inconclusive = between -30% and -50%; inactive = -30% or higher; also: value at the top dose of about 77 µM
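Reactions run in 0.038 M HEPES pH 7.4, 0.28 mM EGTA, 0.1% CHAPS and 5% DMSO, with PI5P4Kalpha, substrate, compound and 5 microM ATP final, one hour at room temperature. Readout is ADP-Glo luminescence.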
GoLoco inh red = qHTS Assay for Inhibitors of RGS12 GoLoco Motif Activity (Red Fluorophore). Gai1:RGS12 GoLoco peptide FP, rhodamine, 10 min. Potency, µM (top dose mostly 61.6 µM), actives largely listed as inhibitors. actives 0.44% (n = 230,000); active = well fitted inhibition curve with a large enough effect, not every such curve was filed as active; inactive = no such curve, though single readings can be large or run the other way; also: nearly all actives have a fitted effect of over 30% in size
Hits are given with their value; 0 = inactive; ? = inconclusive; - = no result shown; [ ] = dose if it differs, or a comment. Unless noted, calls follow the shape of the dose curve; as a rule, active = well fitted curve in the direction sought with a large enough effect; inconclusive = small, poorly fitted or top-dose-only effect, or another doubt; inactive = no such curve, though single readings can be large; an effect the other way counts as inactive or inconclusive.

SMILES | GCN5L2 inh | PGK inhibitor | PI4K2A block | Pin1 inhibitor | PI5P4K alpha inh | GoLoco inh red
Cn1nnc(-c2ccc(OCc3ccccc3F)cc2)n1 | 0 | 0 | -56 | 0 | 0 | 0
Cc1c(CC(=O)N2CCN(C(=O)C3COc4ccccc4O3)CC2)c(=O)oc2cc(O)ccc12 (stereo unspecified) | 28µM | 0 | 0 | 0 | 0 | -
CCOc1ccc(-n2ccc(=O)c(C(=O)Nc3ccc(S(=O)(=O)Nc4nccs4)cc3)n2)cc1 | 0 | 0 | 0 | ? | ? | -
CSC1=NSC2=NC(=O)/C(=C\c3ccc(OC(=O)c4ccco4)cc3)C(=N)N12 | 0 | 0 | 0 | 0 | -53 | -
O=C(Nc1cccc2c(=O)[nH][nH]c(=O)c12)c1ccc([N+](=O)[O-])cc1 | - | - | 0 | - | -64.5 | -
CCOC(=O)C1=C(C)N(C[C@@H]2CC[C@@H](Cc3ccc(-c4ccccc4)cc3)O2)C(=O)NC1c1ccc(SCc2ccco2)c([N+](=O)[O-])c1 (stereo partly specified) | ? | 0 | 0 | ? | -70 | -
O=C(COc1cccnc1[N+](=O)[O-])c1ccc(Cl)s1 | ? | 0 | 0 | ? | -86 | 0
Cc1ccc(C)c(S(=O)(=O)NCC(c2ccc(N(C)C)cc2)N2CCOCC2)c1 (stereo unspecified) | 0 | 0 | 0 | 0 | - | -
CCOc1ccc(NC(=S)NC(=O)/C=C/c2ccco2)cc1 | ? | 0 | 0 | 0 | 0 | -
O=C(Nc1ccccc1)Nc1cccc(C(F)(F)F)c1 | 0 | 0 | 0 | 0 | 0 | 0
CCC(=O)Nc1ccc2nc(SCCOc3ccccc3)sc2c1 | 0 | 0 | 0 | 0 | - | -
Cc1occc1C(=O)N/N=C/c1ccc2c(c1)OCO2 | 0 | ? | -65.3 | 0 | -54.3 | 0
COc1ccc(C2C(C#N)=C(N)SC(N)=C2C#N)cc1OC | 0 | 0 | 0 | ? | -60.2 | 0
CCOC(=O)CSc1nc(C)cc(C)n1 | 0[0.501 µM] | 0 | 0 | 0 | 0 | 0
O=C(CSc1ncnc2sc3c(c12)CCC3)Nc1ccccc1C(=O)O | 0 | 0 | 0 | 0 | -84 | 0
S=c1[nH]nc(-c2n[nH]c3c2CCC3)n1/N=C/C=C/c1ccco1 | 0 | 0 | 0 | ? | -51.6 | 0
O=C1C=CC(=Nc2ccc3c(c2)Cc2cc(F)ccc2-3)O1 | - | 0 | 0 | 0 | -58 | -
Cc1ccc2[nH]c3ccccc3c(=O)c2c1 | 0 | 0 | 0 | ? | 0 | -
Cc1ccccc1NC(=O)Cc1nc(COC(=O)c2ccc(Cl)nc2)cs1 | 0 | 0 | 0 | 0 | 0 | -
CCOC(=O)C1=C(C)N=c2s/c(=C\c3ccc(OCC(=O)O)c(OC)c3)c(=O)n2C1c1ccc(OC)cc1 (stereo unspecified) | 0 | 0 | 0 | ? | -61 | -
C=CCNc1nc(-c2ccc(O)c(C(N)=O)c2)cs1 | 0 | 0 | 0 | 0 | -58 | 0
CCn1cc(/C=C(\NC(=O)c2ccccc2Cl)C(=O)N2CCN(C)CC2)c2ccccc21 | 3.16µM | 0 | 0 | 0 | 0 | -
CC(=O)c1ccc(N(CC(=O)NC2CCCCC2)C(=O)c2csnn2)cc1 | 0 | 0 | 0 | 0 | 0 | -
Cc1cccn2cc(CNC(=O)c3ccco3)nc12 | 35µM | 0 | 0 | 0 | 0 | 0
CCC(CO)Nc1nc(CN2CCCCC2)nc2scc(-c3ccccc3)c12 (stereo unspecified) | 0 | 0 | 0 | 0 | 0 | 0
CNC(=S)N/N=C(\C)c1ccc2c(c1)OCCO2 | 0 | 0 | 0 | 0 | -76 | 0
O=c1cc(O)c2ccc(O)cc2o1 | 0 | 0 | 0 | 0 | -50 | 0
CCn1cc(/C=C(\NC(=O)c2ccccc2OC)C(=O)N2CCOCC2)c2ccccc21 | - | 0 | 0 | - | 0 | -
Fc1ccc(C(c2ccc(F)cc2)N2CCN(C/C=C\c3ccccc3)CC2)cc1 | 11µM | - | - | - | - | 0

High-throughput results from PubChem BioAssay.
